Source: PubChem BioAssay AID1220 (Sanford-Burnham Center for Chemical Genomics, 2008)
Hit rate of the full screen: of about 190,000 compounds, about 1,300 (0.68%) were called active. Cut-off read from the data, not from the text of the source: active = inhibition above about 50%; inactive = the rest. For the sample, actives were picked, then their nearest neighbours and some compounds at random.

What follows are compounds tested against Mannose-6-phosphate isomerase (Homo sapiens) (UniProt P34949) (assay: MPI inhibition at elevated mannose 6-phosphate – biochemical, fluorescence intensity, high mannose 6-phosphate, primary screen (AID 1220)). Details: recombinant PMI enzyme, coupled fluorescence intensity; at 20 µM; active compounds read high.
Sequence of Mannose-6-phosphate isomerase (Homo sapiens) (P34949 whole entry, looked up): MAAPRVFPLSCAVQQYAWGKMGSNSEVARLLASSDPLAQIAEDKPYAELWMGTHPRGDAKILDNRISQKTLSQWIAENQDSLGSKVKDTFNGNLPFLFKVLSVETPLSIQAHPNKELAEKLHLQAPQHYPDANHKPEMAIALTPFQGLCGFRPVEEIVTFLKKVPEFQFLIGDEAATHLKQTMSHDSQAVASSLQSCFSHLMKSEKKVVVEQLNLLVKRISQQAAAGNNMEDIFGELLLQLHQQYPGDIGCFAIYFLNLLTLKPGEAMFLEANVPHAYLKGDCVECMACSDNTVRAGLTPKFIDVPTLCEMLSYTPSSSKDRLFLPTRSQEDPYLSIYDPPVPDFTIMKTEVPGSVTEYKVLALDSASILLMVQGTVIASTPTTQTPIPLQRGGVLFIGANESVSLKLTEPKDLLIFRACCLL

Structure (SMILES)	inhibition
Cc1cc(N2CCOCC2)nc2ccc(NC(=O)C3CCC(C)CC3)cc12 (stereo not drawn)	0.8% (inactive)
Cn1c(=O)c2c(nc(N3CCCC3)n2CC(O)CO)n(C)c1=O (stereo not drawn)	-12.4% (inactive)
COc1ccccc1CNC(=O)C1CCC(CNc2c(N3CCOCC3)c(=O)c2=O)CC1 (stereo not drawn)	16.7% (inactive)
CC(C)c1ccc(S(=O)(=O)/N=C2/C=CC(=O)c3ccccc32)cc1	44.1% (inactive)
Cc1cccc(C)c1N(CC(=O)N1CCN(c2ccccc2F)CC1)S(C)(=O)=O	1.2% (inactive)
O=[N+]([O-])c1cccnc1N1CCOCC1	7.1% (inactive)
Cc1cccc(NC(=O)NCC(F)(F)F)n1	-6.3% (inactive)
CCOC(=O)N1CCN(Cc2ccccc2Cl)CC1	4.6% (inactive)
S=C(Nc1ccc2nccnc2c1)N1CCCC1	35.6% (inactive)
Cc1ccc(/C=C2\C(=O)Nc3ccccc32)o1	6.8% (inactive)
O=C(NCc1ccccc1)C1=C[C@@H](c2coc3ccccc3c2=O)C[C@@H](OCCCCO)O1	8.5% (inactive)
c1ccc(-c2csc3ncnc(NCCCN4CCOCC4)c23)cc1	-16.3% (inactive)
CC(=O)c1cc2cc(O)ccc2o1	1.7% (inactive)
Cc1cc(NC(=O)c2sc(Nc3ccc(F)c(Cl)c3)nc2N)no1	-10.8% (inactive)
OCc1ccnc2c(O)cccc12	59.6% (active)
CC(=O)Nc1ccc(NS(=O)(=O)Cc2ccccc2)cc1	3.4% (inactive)
Cc1cc(C)c(S(=O)(=O)Cc2ccccc2)c(=O)[nH]1	-13% (inactive)
Cc1ccc(-n2c(=S)[nH]c3sc4c(c3c2=O)CCc2ccccc2-4)cc1	24.1% (inactive)
COc1cc(CN2CCC(C(=O)N3CCN(c4ccccc4F)CC3)CC2)cc(OC)c1O	53.7% (active)
CCCCCN1C=CC(=C2C(=O)c3ccccc3C2=O)C=C1	-2.8% (inactive)
CCNC(=O)Nc1ccccc1C(=O)OC	-5.5% (inactive)
Cc1oc2c(c1C(=O)N1CCC(C)CC1)C(=O)c1ccccc1C2=O	54.7% (active)
OCCN1CCN(Cc2cc(Cl)c3cccnc3c2O)CC1	48.3% (inactive)
Cc1ccc(CN2CCN(Cc3cnc(C)[nH]3)CC2CCO)cc1 (stereo not drawn)	2% (inactive)
CCCn1c(SCc2ccccn2)nc2c1c(=O)n(C)c(=O)n2C	4.6% (inactive)

Structure (SMILES)	inhibition
CCN1CCc2c(C#N)c(N3CCOCC3)nc(N3CCOCC3)c2C1	-3% (inactive)
Cc1cc(N)c2ccccc2n1	5.5% (inactive)
CN(C)C(=O)c1ccc2c(c1[N+](=O)[O-])C(=O)c1ccccc1C2=O	-16.2% (inactive)
O=C(Oc1ccc2ccc(=O)oc2c1)C1CCCCC1	-2.5% (inactive)
O=C(CN1C(=O)c2ccccc2C1=O)N1CCOCC1	7.3% (inactive)
O=c1c2c(-c3ccc([N+](=O)[O-])cc3)csc2nc2n1CCC2	28.9% (inactive)
COC(=O)c1c(C)nsc1NC(=O)Oc1ccccc1	50.4% (active)
Cc1ccc(Cl)cc1NC(=S)N(CCCN1CCOCC1)Cc1ccco1	-6.2% (inactive)
CCOC(=O)c1cc(C(=O)c2ccccc2O)cn2c(=O)c3c(C)c(C)sc3nc12	16.1% (inactive)
COc1ccccc1OC(C)c1nnc(SCC(=O)Nc2c(C)n(C)n(-c3ccccc3)c2=O)n1-c1ccccc1 (stereo not drawn)	6.4% (inactive)
CCCC(=O)OCCNc1cc(SCc2ccco2)c2nonc2c1[N+](=O)[O-]	40.5% (inactive)
CCN(CC)S(=O)(=O)c1cccc(C(=O)N/N=C/c2cc(OC)c(O)c(OC)c2)c1	15.5% (inactive)
Cc1cc(C)nc(SCc2ccc(C(=O)N/N=C/c3ccccc3C(=O)O)cc2)n1	-6.2% (inactive)
CCc1ccc(Nc2nnc(SCC(=O)Nc3sccc3C(N)=O)s2)cc1	11.1% (inactive)
COc1ccc(-c2cnc(N)nc2-c2ccc(OC)cc2O)cc1	11.9% (inactive)
O=C(NC1CCCc2ccccc21)c1ccc2c(c1)OCO2 (stereo not drawn)	8.7% (inactive)
CCOC(=O)C1CCN(c2cc(=O)n(-c3ccccc3Cl)c(=O)[nH]2)CC1	-1.4% (inactive)
CCOCCCNS(=O)(=O)c1ccc(NC(=O)C2CC(=O)N(c3ccc(C)cc3)C2)cc1 (stereo not drawn)	6% (inactive)
CCC1CCCCN1C(=O)c1sc2ncnc(N(CC)CC)c2c1C (stereo not drawn)	-1.9% (inactive)
COc1cc(OC)c([N+](=O)[O-])cc1/C=N/NC(=O)c1ccncc1	58.7% (active)
O=C(c1cncc(Br)c1)N1CCN(c2ccc(N3CCOCC3)nn2)CC1	4.8% (inactive)
CCOc1ccc(N(CC(=O)N/N=C/c2cccnc2)S(C)(=O)=O)cc1	-3.8% (inactive)
CCN(CC)c1ccc2ccc(=O)oc2c1	3.8% (inactive)
C=CCc1cc(/C=C/c2nc(O)c([N+](=O)[O-])c(=O)[nH]2)cc(OC)c1O	68.9% (active)
COc1cc2cnc(Cl)nc2cc1OC	54.8% (active)

Structure (SMILES)	inhibition
COc1ccc2c(c1)C1=NN(/C(C)=C/C(C)=O)C(c3ccc(F)cc3)C1CC2 (stereo not drawn)	56.3% (active)
CC(CC(C)C(=O)Nc1ccccc1C(C)(C)C)C(=O)O (stereo not drawn)	-12.3% (inactive)
CCCc1nnc2c(N(C)S(=O)(=O)c3ccccc3)nc3ccccc3n12	4.2% (inactive)
NC(=O)c1ccc(Oc2cccc3cccnc23)c([N+](=O)[O-])c1	50.2% (active)
CC(=O)c1cccc(NC(=O)C(=O)Nc2cccc3ccccc23)c1	-6.5% (inactive)
Cc1cccc(NC(=O)CS(=O)(=O)c2cn(C)c3ccccc23)c1	17.7% (inactive)
O=C(O)CCCN1C(=O)/C(=C/c2ccc(-c3nc4ccccc4s3)o2)SC1=S	-50.1% (inactive)
Cc1nn(-c2ccccc2)c2c1C1(C(=O)N(C(C)C)c3ccccc31)C(C#N)=C(N)O2 (stereo not drawn)	24.1% (inactive)
OCC[C@@H]1C[C@@H](O)[C@H](O)[C@]2(CCCCO2)O1	0.7% (inactive)
COc1cc(C(=O)O/N=C(\N)c2ccc([N+](=O)[O-])cc2)cc(OC)c1OC	5.3% (inactive)
CCOc1ncccc1C(=O)OCC(=O)c1cc(C)n(Cc2ccco2)c1C	12.1% (inactive)
CC1CCCCC1NC(=O)CCCn1c(=S)[nH]c2ccccc2c1=O (stereo not drawn)	-12.4% (inactive)
O=[N+]([O-])c1ccc2c(c1Nc1ccccc1)=NC1(CCCCC1)N=2	58.9% (active)
CC(C)CCNC(=O)C(c1ccc(O)cc1)N(Cc1cccs1)C(=O)C1COc2ccccc2O1 (stereo not drawn)	9.3% (inactive)
COc1ccc(NC(=O)c2ccc3snnc3c2)cc1	-1.3% (inactive)
CCOC(=O)C1(Cc2ccccc2C)CCCN(Cc2cn(C)nc2C)C1 (stereo not drawn)	12.5% (inactive)
Nc1cc2c(cc1O)CCCC2	54.3% (active)
CC(C)OC(=O)CSc1nnc2c(n1)[nH]c1ccc(F)cc12	-5.2% (inactive)
COc1ccc(N(Cc2cc3cc(OC)ccc3[nH]c2=O)C(=O)C2CCCO2)cc1 (stereo not drawn)	7.7% (inactive)
Clc1cccc(-c2ccc(/C=N/n3cnnc3)o2)c1Cl	1.1% (inactive)
Cc1ccc(/C=N/NC(=O)CNC(=O)COc2ccccc2)cc1	8.2% (inactive)
COc1cc(/C=N/Nc2nc(N3CCCC3)nc(N3CCCC3)n2)ccc1O	5.1% (inactive)
CCN1C(=O)/C(=C\c2ccc3c(c2)OCO3)C(C(=O)OC)=C1C	-6.5% (inactive)
c1ccc2c(c1)CCN(C1=Nc3cccc4cccc1c34)C2	60.2% (active)
CCOc1cc(NC(=O)c2cccs2)c(OCC)cc1NC(=O)CCC(=O)NCCN1CCOCC1	10.6% (inactive)

Structure (SMILES)	inhibition
Cc1ccc(O)c(C(=O)c2cnn(-c3ccccc3)c2)c1	12.6% (inactive)
O=C(c1cc(F)c(F)cc1Cl)N1CCN(c2ccc([N+](=O)[O-])c3ncccc23)CC1	46.1% (inactive)
CCCCN(CCCC)C(=S)NC(=O)c1ccccc1Cl	7.7% (inactive)
O=C(Cc1c(F)cccc1Cl)NC1=NCCS1	9.7% (inactive)
O=C(O)c1ccccc1SCC(=O)N1CCc2ccccc21	-1.8% (inactive)
CSc1nc2c(cc1C#N)CCCCC2	-0.4% (inactive)
COc1ccccc1/C=C/C(=O)Oc1cccc2cccnc12	26.5% (inactive)
O=S(=O)(NCc1ccncc1)c1ccccc1	-9.4% (inactive)
COc1cc(C(=O)O/N=C2/C=C(C)C(=O)C=C2C)cc(OC)c1OC	53.5% (active)
CC(C(=O)NC1CCCC1)N(Cc1ccco1)C(=O)c1snc(C(=O)NC2CCCC2)c1N (stereo not drawn)	4% (inactive)
CN(C(=O)c1c(Br)cnn1C)C12CC3CC(CC(C3)C1)C2	-2.3% (inactive)
c1ccc(-n2cccc2CNC2CCCCC2)cc1	-4.6% (inactive)
C=CCOC(=O)C1=C[C@@H](c2ccccc2)C[C@@H](OCc2ccc(CO)cc2)O1	-6.1% (inactive)
COCCNC(=O)C1CCCN(c2nn3c(=O)cc(C)nc3s2)C1 (stereo not drawn)	7.2% (inactive)
COc1ccc(N2CCN(c3nc4ccc(C)cn4c(=O)c3C=O)CC2)cc1	56.9% (active)
Cc1nnc(SCC(=O)NC2CCCCC2)n(N)c1=O	-2.5% (inactive)
CN(C)c1ccc(C(=O)c2ccc(N(C)C)c(N)c2)cc1N	23.2% (inactive)
CCCCCCn1c(=O)[nH]c2nc3cc(N)c(C)cc3nc2c1=O	49.7% (inactive)
O=C(c1cnn(-c2ccccc2)c1)c1ccc2ccccc2c1O	23.1% (inactive)
COc1ccc(NC(=O)c2cc(S(=O)(=O)N3CCCCC3)ccc2N2CCCCC2)cn1	55.3% (active)
Oc1c(C(Nc2nc3ccccc3s2)c2ccco2)ccc2cccnc12 (stereo not drawn)	34.8% (inactive)
COc1ccc(C(=O)OC2CCN(c3ncc(C(F)(F)F)cc3Cl)CC2)cc1	54.2% (active)
Cc1ccccc1Nc1c([N+](=O)[O-])ccc2c1=NC1(CCCCC1)N=2	38.7% (inactive)
